A number with no mark means an inactive call. Entries that show only a call come without a potency. For part of these data: Potency and affinity values are given separately. Activity calls are given as the source filed them. Unless noted, no rule for the calls is given here.
What was measured:
[1] = antimalarial activity against Dd2 strain (AID 2302;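 active = growth inhibition above 50% at the single 2 µM test dose, taken to imply half-maximal potency below 2 µM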); conditions: P. falciparum Dd2 in RBCs, LDH growth readout, 72 h; at 2 µM; active compounds read high
[2] = HepG2 cytotoxicity, primary screen, cytotoxicity control for P. falciparum antimalarial project, cell-based, ATP luminescence (AID 2303;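 active = inhibition above 50%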); conditions: HepG2 viability, 24-48 h, at 10 µM, active compounds read high
[3] = biological target: L-lactate dehydrogenase (Plasmodium falciparum (isolate CDC / Honduras)) (UniProt Q27743); test: PfLDH activity inhibition – cell lysate, 3D7 strain, counter-screen for P. falciparum growth inhibition project (AID 2304); conditions: P. falciparum 3D7 crude extract, LDH APAD/NBT absorbance; at 2 µM; active compounds read high
[4] = inhibition of 3D7 malaria parasite growth – strain 3D7 (AID 2306); conditions: P. falciparum 3D7 erythrocytic growth, LDH absorbance, 72 h; at 2 µM; active compounds read high
[5] = biological target: Calcium-dependent protein kinase 1 (Plasmodium falciparum (isolate 3D7)) (UniProt P62344); test: PfCDPK1 kinase inhibitors, biochemical, TCAMS library (AID 1159585; cut-off not given, nearly all actives have IC50 up to about 0.98 µM;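 also: inhibitors leave more ATP so luminescence rises with inhibition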); conditions: recombinant PfCDPK1, Kinase-Glo ATP depletion luminescence
[6] = biological target: Plasmodium falciparum protein kinase 6 (PK6, PF3D7_1337100) (UniProt Q8IDW1); test: PfPK6 kinase inhibitors, biochemical, TCAMS library (AID 1159586); conditions: recombinant PfPK6, Kinase-Glo ATP depletion luminescence
[7] = biological target: Protein kinase 7 (PK7), Plasmodium falciparum 3D7 (PF3D7_0213400) (UniProt Q7YTF7); test: inhibition of Plasmodium PK7 catalytic activity – biochemical, TCAMS antimalarial set, Kinase-Glo luminescence (AID 1159587); conditions: recombinant PfPK7, Kinase-Glo ATP depletion luminescence
[8] = biological target: Calcium-dependent protein kinase 4 (Plasmodium falciparum (isolate 3D7)) (UniProt Q8IBS5); test: PfCDPK4 kinase inhibitors, biochemical, TCAMS library (AID 1159588; cut-off not given, nearly all actives have IC50 up to about 0.91 µM); conditions: recombinant PfCDPK4, Kinase-Glo ATP depletion luminescence
Chain of Calcium-dependent protein kinase 4 (Plasmodium falciparum (isolate 3D7)) (Q8IBS5 whole entry, looked up): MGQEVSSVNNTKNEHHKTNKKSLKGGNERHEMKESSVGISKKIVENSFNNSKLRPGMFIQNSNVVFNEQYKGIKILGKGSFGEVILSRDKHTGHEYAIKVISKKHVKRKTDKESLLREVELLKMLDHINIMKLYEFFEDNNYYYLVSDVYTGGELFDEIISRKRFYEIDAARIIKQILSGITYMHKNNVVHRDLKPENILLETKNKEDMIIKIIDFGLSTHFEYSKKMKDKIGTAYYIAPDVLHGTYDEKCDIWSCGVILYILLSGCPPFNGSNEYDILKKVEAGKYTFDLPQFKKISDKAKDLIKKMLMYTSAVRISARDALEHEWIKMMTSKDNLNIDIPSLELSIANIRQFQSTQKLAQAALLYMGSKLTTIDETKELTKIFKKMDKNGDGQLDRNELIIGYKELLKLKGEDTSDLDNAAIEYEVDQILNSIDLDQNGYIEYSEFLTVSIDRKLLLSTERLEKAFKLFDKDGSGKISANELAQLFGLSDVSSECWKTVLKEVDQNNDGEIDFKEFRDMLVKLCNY

Chain of L-lactate dehydrogenase (Plasmodium falciparum (isolate CDC / Honduras)) (Q27743 whole entry, looked up): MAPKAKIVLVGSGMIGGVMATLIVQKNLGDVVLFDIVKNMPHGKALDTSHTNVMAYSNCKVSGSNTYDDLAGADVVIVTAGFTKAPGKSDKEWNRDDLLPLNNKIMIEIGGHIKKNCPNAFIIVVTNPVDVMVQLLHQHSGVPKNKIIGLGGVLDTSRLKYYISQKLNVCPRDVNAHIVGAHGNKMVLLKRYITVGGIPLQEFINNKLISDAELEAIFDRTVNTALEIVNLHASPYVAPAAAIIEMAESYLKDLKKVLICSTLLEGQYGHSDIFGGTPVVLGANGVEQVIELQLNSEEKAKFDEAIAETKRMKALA
Chain of Plasmodium falciparum protein kinase 6 (PK6, PF3D7_1337100) (Q8IDW1 1-305): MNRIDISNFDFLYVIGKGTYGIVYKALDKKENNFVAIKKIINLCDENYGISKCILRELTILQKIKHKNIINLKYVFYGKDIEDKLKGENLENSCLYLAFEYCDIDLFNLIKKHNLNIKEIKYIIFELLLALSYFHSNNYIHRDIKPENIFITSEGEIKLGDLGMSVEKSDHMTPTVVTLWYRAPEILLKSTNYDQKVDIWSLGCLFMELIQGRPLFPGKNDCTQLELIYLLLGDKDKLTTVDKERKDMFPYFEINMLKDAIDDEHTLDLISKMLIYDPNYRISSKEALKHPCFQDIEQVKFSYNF
Chain of Protein kinase 7 (PK7), Plasmodium falciparum 3D7 (PF3D7_0213400) (Q7YTF7 1-343): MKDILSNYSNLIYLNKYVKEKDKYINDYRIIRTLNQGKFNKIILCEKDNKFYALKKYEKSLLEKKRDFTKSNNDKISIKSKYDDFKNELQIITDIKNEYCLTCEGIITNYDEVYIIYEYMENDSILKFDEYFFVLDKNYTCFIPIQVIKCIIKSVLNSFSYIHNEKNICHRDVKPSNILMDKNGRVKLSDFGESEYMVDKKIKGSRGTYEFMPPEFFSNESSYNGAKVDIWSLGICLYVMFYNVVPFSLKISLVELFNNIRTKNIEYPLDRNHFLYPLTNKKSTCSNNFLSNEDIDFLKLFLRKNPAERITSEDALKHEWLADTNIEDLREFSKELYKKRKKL
Chain of Calcium-dependent protein kinase 1 (Plasmodium falciparum (isolate 3D7)) (P62344 whole entry, looked up): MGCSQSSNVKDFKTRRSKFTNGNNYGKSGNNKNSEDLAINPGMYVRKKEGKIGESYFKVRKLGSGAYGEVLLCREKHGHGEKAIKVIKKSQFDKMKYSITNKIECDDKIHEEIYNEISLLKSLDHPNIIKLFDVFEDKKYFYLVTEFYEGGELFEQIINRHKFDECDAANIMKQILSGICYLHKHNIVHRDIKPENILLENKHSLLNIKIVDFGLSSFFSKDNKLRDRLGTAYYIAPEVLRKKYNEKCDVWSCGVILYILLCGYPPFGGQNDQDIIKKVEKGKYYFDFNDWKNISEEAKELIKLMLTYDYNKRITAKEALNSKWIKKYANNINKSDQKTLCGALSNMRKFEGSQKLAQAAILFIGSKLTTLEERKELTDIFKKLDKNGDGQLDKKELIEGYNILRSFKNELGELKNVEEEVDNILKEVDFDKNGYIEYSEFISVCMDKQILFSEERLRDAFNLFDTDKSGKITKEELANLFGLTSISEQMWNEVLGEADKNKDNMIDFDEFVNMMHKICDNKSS

Structure (SMILES) | growth inhibition [1] | inhibition [2] | inhibition [3] | growth inhibition [4] | outcome [5] | outcome [6] | outcome [7] | outcome [8]
CC(C)N1CCC(N(Cc2ccc(-c3ccc(Cl)cc3)cc2)C(=O)Cn2c(CCc3cccc(F)c3F)cc(=O)c3ccccc32)CC1 | 73% (active) | 62% (active) | 4% | 96% (active) | inactive | inactive | inactive | inactive
CN1CCN(c2ccnc3cc4ccccc4cc23)CC1 | 49% | 11% | -9% | 93% (active) | inactive | inactive | inactive | inactive
CCc1ccc(C(=O)Nc2cccc(CN3CCCN(Cc4ccc(O)cc4)CC3)c2)cc1 | 74% (active) | 11% | -1% | 101% (active) | inactive | inactive | inactive | inactive
COc1cc(C)nc2ccc(NC(=O)c3cc([N+](=O)[O-])cc([N+](=O)[O-])c3)cc12 | 94% (active) | -2% | 2% | 102% (active) | inactive | inactive | inactive | inactive
Cc1cc(C2CCN(CCCCNC(=O)c3ccc(-c4ccc(C(F)(F)F)cc4)cc3)CC2)c(C)cc1OCC#N | 58% (active) | 40% | 3% | 100% (active) | inactive | inactive | inactive | inactive
O=C(NCCCCN1CC=C(c2ccc3c(c2OCc2ccccc2)CCCC3)CC1)c1ccc(-c2ccc(C(F)(F)F)cc2)cc1 | 82% (active) | 19% | -5% | 97% (active) | inactive | inactive | inactive | inactive
CC(C)CN1CCC(COc2ccc3ncn(-c4cc(O[C@H](C)c5ccccc5C(F)(F)F)c(C(N)=O)s4)c3c2)CC1 | 86% (active) | 46% | 7% | 97% (active) | inactive | inactive | inactive | inactive
Clc1ccc(CCNCCCCCCNCCc2ccc3c(c2)OCO3)cc1 | 11% | 23% | 7% | 91% (active) | inactive | inactive | inactive | inactive
Cc1cc(=O)[nH]c2cc(Nc3ccnc(Nc4cccc(C(N)=O)c4)n3)ccc12 | 98% (active) | 27% | -4% | 99% (active) | inactive | inactive | inactive | inactive
CC(C)C1C(O)=C(c2ccc3ccccc3c2)C(=O)N1CC1CCCCC1 (configuration not stated) | 43% | 11% | -3% | 84% (active) | inactive | inactive | inactive | inactive
CC(C)CCN1CCCN(Cc2ccc(C(=O)Nc3ccc(F)c(F)c3)cc2)CC1 | 27% | 36% | 5% | 88% (active) | inactive | inactive | inactive | inactive
CCCCc1cc(NCC)nc(Nc2ccc(OC)cc2)n1 | 32% | 30% | -4% | 85% (active) | inactive | inactive | inactive | inactive
Fc1ccc(Nc2ccnc3cc(-c4ccc(CNCCN5CCOCC5)o4)ccc23)c(Cl)c1 | 99% (active) | 34% | -1% | 100% (active) | inactive | inactive | inactive | inactive
O=S(=O)(NCCN1CCCC1)c1ccc(-c2cccc(CNCCc3cccs3)c2)s1 | 44% | 39% | -2% | 99% (active) | inactive | inactive | inactive | inactive
COc1cc(Cc2cnc(N)nc2N)cc(CC(C)O)c1O (configuration not stated) | 2% | -2% | -2% | 93% (active) | inactive | inactive | inactive | inactive
CC(=NN=C(N)N)c1ccc2ccc3ccccc3c2c1 | 23% | 14% | -7% | 97% (active) | inactive | inactive | inactive | inactive
Cc1cccc(CNc2nc(C)cc(NCCC(=O)NCc3cccc(F)c3)n2)c1 | 13% | 23% | -1% | 84% (active) | inactive | inactive | inactive | inactive
Cc1cc(N[C@@H](Cc2ccccc2)C(=O)NCc2cccc(F)c2)nc(NCCc2ccccc2)n1 | 73% (active) | 7% | 0% | 101% (active) | inactive | inactive | inactive | inactive
O=C(NCC1CCC(CNCCCc2ccccc2)CC1)c1cc(Cl)cc(Cl)c1 (configuration not stated) | 13% | 58% (active) | -1% | 89% (active) | inactive | inactive | inactive | inactive
CCn1c2ccccc2c2cc(Cc3cnc(N)nc3N)ccc21 | -2% | 28% | 5% | 94% (active) | inactive | inactive | inactive | inactive

Structure (SMILES) | growth inhibition [1] | inhibition [2] | inhibition [3] | growth inhibition [4] | outcome [5] | outcome [6] | outcome [7] | outcome [8]
CC(C)(CNCc1cccc(Oc2ccccc2)c1)c1nc(-c2ccc(Cl)c(O)c2)c(-c2ccnc(N)n2)[nH]1 | 99% (active) | 28% | 4% | 97% (active) | inactive | inactive | inactive | inactive
Cc1cc(N2CCCC2)nc(Nc2ccc(NC(=O)COc3ccccc3)cc2)n1 | 86% (active) | 43% | 4% | 101% (active) | inactive | inactive | inactive | inactive
CCOc1cc(C(=O)NC2CC(C)(C)NC(C)(C)C2)ccc1-c1nc2ccc(Cl)cc2[nH]1 | 64% (active) | 46% | 4% | 100% (active) | inactive | inactive | inactive | inactive
CC(OC(=O)c1ccc(C(=O)NCC2CC2)cc1)C(C)(C)C (configuration not stated) | 86% (active) | 10% | -3% | 93% (active) | inactive | inactive | inactive | inactive
O=C(Nc1cccc(C(F)(F)F)c1)NC1CCN(c2ccnc3ccccc23)CC1 | 43% | 23% | -1% | 101% (active) | inactive | inactive | inactive | inactive
COc1ccc(CNC2CCCC2)cc1-c1ccc(S(=O)(=O)NCCN2CCCC2)s1 | 17% | 17% | -3% | 96% (active) | inactive | inactive | inactive | inactive
O=C(Nc1ccc(OC2CCN(Cc3ccsc3)C2)c(Cl)c1)c1ccsc1 (configuration not stated) | 70% (active) | 4% | 0% | 85% (active) | inactive | inactive | inactive | inactive
O=C(Nc1ccccc1F)NC1CCN(c2ccnc(Nc3ccc(F)cc3)n2)CC1 | 63% (active) | 13% | -4% | 99% (active) | inactive | inactive | inactive | inactive
COc1ccc2nccc([C@@H](O)CN3CCC(NCCOc4ccccc4C#N)CC3)c2c1 | 99% (active) | 10% | 2% | 101% (active) | inactive | inactive | inactive | inactive
O=C(NCC1CCC(CNCCCc2ccccc2)CC1)Nc1ccc(Cl)c(Cl)c1 (configuration not stated) | 2% | 26% | -6% | 99% (active) | inactive | inactive | inactive | inactive
Cc1cccc2[nH]c(-c3cccc(-c4ccc(NC(=O)Cc5ccccn5)cc4)c3)nc12 | 57% (active) | 25% | 3% | 94% (active) | inactive | inactive | inactive | inactive
O=C(Cn1c(=O)cnc2ccccc21)Nc1cccc(C(=O)Nc2cccc(C(F)(F)F)c2)c1 | 66% (active) | -12% | 3% | 90% (active) | inactive | inactive | inactive | inactive
N#Cc1ccc(N2CCN(C(=O)c3cccc(-c4noc(C(F)(F)F)n4)c3)CC2)nc1 | 58% (active) | 18% | 3% | 84% (active) | inactive | inactive | inactive | inactive
COc1ccc2c(c1C1CCN(CCCCNC(=O)c3ccc(-c4ccc(Cl)cn4)cc3)CC1)CCCC2 | 49% | 29% | -2% | 90% (active) | inactive | inactive | inactive | inactive
CN(CCCN(C)c1cc(NC(=O)c2cccc(F)c2)ccn1)Cc1cccc(O)c1 | 4% | -3% | -1% | 92% (active) | inactive | inactive | inactive | inactive
COC(=O)C1(NC(=O)c2ccc(-n3nc(C)c(-c4ccccc4)c3N)cc2)CCCC1 | 81% (active) | 9% | -5% | 96% (active) | inactive | inactive | inactive | inactive
CCCCN1C(=O)[C@H]2CC(=O)CC(C3CCCCC3)[C@H]2C1=O (some centres not stated) | 1% | -1% | -5% | 97% (active) | inactive | inactive | inactive | inactive
COc1cccc2c(NN=Cc3ccccc3Cl)cc(C)nc12 | 100% (active) | 22% | -2% | 102% (active) | inactive | inactive | inactive | inactive
CCNc1cc(C)nc(Nc2ccc(NC(=O)c3ccccc3Cl)cc2)n1 | 52% (active) | 48% | -2% | 100% (active) | inactive | inactive | inactive | inactive
